Assays:
Assay in all cases: log2 ratio of Biotin-Ahx-Ub-VS probe labelling (fragment/DMSO); higher = less target engagement (more negative = stronger competition), active = hit call of the paper (q ≤ 0.05, log2 ratio ≤ -1)
Settings in all cases: compound concentration: 200 uM; treatment time: 3 h
[1] = target: USP34 (UniProt Q70CQ2)
How it was run: (§1)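 Global-median-normalised Spectronaut label-free quantities were compared by unpaired t-test, and values are average log2 ratios of fragment over vehicle. Only proteins with ≥2 unique peptides were used. HEK293T lysate (495 µg per sample) was treated in triplicate with fragment at 200 µM or vehicle for 3 h and then with Biotin-Ahx-Ub-VS at 0.5 µM final for 1 h. Labelled DUBs were then NeutrAvidin-enriched, digested with LysC and trypsin, and run by diaPASEF LC-MS/MS.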

[2] = target: T1, USP36 (UniProt Q9P275)
T1 sequence (whole entry): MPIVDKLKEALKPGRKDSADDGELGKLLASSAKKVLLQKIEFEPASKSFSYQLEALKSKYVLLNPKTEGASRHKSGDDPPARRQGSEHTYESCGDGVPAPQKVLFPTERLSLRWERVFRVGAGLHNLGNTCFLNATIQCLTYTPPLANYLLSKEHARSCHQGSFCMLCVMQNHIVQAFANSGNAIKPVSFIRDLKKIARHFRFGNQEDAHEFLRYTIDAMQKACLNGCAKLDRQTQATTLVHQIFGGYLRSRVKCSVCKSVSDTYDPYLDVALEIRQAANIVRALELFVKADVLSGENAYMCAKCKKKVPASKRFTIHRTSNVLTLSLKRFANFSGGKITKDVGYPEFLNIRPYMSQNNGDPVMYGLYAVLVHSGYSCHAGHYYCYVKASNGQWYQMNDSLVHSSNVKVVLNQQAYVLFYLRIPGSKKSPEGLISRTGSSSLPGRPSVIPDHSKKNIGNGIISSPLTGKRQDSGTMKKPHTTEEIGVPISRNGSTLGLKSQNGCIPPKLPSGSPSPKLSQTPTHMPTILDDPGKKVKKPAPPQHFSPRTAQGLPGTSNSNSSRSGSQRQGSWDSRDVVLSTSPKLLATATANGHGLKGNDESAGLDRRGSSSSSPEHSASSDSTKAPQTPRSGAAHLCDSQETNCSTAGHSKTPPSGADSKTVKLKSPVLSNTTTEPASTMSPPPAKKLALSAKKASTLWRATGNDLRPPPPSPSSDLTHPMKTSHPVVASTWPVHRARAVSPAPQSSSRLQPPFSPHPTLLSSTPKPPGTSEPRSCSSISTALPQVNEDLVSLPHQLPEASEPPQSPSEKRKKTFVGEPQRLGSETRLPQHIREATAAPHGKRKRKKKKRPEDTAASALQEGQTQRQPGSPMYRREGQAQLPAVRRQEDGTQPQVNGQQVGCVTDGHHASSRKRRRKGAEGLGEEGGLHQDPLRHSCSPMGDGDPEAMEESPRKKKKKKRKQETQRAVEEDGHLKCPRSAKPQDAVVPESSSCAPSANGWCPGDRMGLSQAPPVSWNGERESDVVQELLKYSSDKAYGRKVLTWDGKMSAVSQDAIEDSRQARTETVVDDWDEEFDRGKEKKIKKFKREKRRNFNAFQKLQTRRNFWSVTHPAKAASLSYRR
How it was run: as §1

[3] = target: T2, USP38 (UniProt Q8NB14)
T2 sequence (whole entry): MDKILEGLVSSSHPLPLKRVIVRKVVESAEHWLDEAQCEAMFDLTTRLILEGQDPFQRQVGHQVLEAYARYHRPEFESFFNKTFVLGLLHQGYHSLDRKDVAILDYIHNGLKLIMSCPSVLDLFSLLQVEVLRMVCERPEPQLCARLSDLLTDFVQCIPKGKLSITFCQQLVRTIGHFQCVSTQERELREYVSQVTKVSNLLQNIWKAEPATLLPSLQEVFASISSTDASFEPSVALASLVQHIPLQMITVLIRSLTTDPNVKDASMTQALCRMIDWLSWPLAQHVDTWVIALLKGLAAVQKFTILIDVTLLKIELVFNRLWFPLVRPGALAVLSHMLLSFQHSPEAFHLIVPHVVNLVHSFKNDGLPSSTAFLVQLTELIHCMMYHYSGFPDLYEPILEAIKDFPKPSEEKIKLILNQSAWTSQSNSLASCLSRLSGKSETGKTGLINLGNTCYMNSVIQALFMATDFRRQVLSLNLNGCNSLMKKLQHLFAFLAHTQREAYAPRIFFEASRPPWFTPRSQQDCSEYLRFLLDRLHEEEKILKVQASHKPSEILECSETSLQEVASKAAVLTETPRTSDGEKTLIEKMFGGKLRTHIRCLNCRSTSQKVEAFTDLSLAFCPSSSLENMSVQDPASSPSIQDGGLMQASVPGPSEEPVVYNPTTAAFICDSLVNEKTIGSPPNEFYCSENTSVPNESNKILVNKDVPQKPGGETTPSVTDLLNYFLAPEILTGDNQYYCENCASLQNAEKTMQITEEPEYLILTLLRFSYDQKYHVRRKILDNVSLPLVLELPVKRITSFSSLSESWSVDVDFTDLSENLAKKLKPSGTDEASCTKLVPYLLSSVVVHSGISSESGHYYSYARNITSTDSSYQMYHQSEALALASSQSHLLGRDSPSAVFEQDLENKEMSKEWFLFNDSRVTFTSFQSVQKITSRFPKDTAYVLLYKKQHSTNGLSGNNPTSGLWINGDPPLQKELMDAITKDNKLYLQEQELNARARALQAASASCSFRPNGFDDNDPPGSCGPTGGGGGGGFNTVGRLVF
How it was run: as §1

[4] = target: T3, USP39 (UniProt Q53GS9)
T3 sequence (whole entry): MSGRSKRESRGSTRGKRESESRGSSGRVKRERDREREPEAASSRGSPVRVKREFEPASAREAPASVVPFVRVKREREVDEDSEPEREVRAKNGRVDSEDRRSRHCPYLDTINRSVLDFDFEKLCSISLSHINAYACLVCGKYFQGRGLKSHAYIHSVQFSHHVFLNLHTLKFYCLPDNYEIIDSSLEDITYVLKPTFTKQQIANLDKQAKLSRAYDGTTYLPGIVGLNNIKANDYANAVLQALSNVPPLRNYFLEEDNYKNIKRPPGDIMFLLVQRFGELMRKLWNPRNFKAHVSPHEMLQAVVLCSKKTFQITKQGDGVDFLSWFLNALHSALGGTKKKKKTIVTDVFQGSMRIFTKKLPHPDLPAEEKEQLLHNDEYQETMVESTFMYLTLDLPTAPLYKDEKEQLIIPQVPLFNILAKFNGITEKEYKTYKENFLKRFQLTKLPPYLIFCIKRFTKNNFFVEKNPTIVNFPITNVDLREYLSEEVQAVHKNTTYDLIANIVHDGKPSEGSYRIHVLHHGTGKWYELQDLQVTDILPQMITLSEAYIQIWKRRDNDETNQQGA
How it was run: as §1

[5] = target: T4, USP4 (UniProt Q13107)
T4 sequence (whole entry): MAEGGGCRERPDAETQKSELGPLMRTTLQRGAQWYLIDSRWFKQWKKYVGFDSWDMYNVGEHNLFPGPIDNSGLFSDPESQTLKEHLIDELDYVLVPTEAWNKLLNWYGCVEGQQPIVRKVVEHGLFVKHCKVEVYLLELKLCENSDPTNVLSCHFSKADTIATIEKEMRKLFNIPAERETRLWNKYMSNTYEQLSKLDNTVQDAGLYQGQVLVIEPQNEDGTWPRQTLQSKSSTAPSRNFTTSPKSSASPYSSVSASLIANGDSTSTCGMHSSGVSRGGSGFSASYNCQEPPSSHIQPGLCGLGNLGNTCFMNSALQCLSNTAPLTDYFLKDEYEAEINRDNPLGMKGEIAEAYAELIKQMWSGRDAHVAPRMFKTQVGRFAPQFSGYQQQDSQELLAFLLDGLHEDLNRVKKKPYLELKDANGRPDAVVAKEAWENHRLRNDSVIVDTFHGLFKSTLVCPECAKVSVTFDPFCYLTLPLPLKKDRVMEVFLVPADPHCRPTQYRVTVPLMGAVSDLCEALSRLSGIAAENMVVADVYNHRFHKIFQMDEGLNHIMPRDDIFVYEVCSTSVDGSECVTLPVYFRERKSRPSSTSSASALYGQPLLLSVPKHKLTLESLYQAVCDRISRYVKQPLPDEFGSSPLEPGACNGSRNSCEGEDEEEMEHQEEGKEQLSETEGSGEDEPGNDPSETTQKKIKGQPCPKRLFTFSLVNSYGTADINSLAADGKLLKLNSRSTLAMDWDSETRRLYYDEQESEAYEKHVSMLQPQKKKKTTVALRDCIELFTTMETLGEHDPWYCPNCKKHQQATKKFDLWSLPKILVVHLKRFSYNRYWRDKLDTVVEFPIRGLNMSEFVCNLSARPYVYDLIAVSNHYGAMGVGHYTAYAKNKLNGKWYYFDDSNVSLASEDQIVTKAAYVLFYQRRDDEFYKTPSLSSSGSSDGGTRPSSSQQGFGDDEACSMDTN
How it was run: as §1

Measured: log2 ratio of Biotin-Ahx-Ub-VS probe labelling

USP34, sequence (Q70CQ2 whole entry, the tested form may be a part): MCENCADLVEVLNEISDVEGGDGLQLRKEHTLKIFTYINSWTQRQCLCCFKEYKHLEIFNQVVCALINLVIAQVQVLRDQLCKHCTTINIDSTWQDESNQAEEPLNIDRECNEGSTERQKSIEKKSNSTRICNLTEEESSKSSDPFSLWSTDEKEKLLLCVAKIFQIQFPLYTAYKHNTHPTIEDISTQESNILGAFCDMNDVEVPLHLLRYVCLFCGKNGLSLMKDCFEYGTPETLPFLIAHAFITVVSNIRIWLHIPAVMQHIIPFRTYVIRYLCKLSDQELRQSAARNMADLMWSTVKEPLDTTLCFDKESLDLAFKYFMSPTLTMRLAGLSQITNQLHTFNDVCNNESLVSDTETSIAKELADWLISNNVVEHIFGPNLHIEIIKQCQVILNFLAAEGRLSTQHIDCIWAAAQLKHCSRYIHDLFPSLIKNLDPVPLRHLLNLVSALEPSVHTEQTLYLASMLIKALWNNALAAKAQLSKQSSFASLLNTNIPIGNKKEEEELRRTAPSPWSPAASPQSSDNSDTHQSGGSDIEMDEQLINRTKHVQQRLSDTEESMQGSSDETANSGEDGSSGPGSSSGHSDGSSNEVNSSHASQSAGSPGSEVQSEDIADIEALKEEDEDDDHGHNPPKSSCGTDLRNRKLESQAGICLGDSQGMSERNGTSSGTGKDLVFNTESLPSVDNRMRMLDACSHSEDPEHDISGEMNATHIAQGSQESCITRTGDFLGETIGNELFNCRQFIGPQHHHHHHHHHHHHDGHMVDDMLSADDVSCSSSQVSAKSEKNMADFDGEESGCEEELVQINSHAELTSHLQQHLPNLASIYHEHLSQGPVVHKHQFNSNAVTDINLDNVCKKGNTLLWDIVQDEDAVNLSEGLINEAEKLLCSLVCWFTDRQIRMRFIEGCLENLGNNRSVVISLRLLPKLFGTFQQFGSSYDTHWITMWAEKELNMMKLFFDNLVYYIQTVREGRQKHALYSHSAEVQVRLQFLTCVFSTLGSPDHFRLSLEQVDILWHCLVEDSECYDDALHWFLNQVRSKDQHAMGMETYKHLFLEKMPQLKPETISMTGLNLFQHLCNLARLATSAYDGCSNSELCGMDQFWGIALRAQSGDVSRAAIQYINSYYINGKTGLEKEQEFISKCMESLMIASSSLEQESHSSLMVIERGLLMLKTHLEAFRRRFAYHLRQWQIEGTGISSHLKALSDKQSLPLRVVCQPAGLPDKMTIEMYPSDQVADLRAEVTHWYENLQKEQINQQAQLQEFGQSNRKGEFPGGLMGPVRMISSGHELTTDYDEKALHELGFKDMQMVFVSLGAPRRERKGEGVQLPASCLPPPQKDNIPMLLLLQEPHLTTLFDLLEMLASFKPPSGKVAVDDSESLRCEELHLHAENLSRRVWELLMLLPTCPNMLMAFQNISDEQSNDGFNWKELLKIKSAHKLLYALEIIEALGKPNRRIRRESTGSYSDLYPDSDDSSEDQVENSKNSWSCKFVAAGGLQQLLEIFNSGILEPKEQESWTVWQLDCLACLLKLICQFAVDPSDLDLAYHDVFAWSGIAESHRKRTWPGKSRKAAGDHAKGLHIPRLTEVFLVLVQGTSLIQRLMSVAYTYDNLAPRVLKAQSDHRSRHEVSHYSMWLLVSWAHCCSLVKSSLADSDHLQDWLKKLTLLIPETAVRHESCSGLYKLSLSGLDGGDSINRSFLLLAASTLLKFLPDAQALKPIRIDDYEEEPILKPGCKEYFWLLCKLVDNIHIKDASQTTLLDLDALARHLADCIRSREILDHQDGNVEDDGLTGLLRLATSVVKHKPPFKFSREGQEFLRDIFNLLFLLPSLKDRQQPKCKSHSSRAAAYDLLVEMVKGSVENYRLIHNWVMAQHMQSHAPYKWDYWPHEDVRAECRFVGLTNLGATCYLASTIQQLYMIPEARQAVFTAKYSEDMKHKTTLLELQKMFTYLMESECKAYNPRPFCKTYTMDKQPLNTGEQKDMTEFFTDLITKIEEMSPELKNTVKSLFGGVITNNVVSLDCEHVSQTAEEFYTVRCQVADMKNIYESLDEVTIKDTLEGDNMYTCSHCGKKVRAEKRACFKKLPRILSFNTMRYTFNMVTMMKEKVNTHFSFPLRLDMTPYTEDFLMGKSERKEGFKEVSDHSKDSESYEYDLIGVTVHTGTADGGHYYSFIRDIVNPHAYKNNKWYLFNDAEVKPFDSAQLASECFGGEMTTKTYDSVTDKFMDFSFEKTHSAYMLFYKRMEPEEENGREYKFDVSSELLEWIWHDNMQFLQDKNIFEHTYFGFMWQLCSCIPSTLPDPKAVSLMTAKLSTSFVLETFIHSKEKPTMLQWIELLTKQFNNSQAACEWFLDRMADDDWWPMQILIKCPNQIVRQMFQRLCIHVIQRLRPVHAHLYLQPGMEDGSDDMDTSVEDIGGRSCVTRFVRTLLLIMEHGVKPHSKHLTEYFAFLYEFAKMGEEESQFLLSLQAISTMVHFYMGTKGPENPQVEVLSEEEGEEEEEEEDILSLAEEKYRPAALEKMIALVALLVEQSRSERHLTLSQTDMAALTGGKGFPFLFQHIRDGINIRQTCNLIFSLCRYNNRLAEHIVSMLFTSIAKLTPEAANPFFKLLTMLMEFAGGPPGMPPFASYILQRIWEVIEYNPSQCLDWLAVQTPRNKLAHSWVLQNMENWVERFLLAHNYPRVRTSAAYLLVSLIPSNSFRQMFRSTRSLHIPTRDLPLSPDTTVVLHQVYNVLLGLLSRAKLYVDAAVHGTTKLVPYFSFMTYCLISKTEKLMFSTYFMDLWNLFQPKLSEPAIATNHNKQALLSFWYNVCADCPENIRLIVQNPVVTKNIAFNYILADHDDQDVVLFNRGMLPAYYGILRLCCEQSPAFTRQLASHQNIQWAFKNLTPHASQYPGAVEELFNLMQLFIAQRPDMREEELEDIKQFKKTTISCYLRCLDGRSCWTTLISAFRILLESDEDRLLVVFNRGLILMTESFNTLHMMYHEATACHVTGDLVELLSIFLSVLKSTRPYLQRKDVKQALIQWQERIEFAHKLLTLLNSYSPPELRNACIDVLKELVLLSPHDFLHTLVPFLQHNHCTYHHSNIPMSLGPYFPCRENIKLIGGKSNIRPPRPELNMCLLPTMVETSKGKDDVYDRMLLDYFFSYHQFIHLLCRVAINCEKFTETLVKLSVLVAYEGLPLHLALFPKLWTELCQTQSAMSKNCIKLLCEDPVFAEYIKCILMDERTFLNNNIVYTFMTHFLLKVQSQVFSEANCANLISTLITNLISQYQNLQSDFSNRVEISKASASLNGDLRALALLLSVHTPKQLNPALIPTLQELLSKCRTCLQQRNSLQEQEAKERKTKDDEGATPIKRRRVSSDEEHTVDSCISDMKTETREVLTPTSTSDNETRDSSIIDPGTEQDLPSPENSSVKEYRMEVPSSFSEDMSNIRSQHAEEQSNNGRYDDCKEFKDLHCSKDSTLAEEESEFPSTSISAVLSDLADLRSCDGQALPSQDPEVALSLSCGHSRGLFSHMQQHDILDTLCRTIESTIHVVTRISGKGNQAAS

Cc1c(NC(=O)CCl)c(=O)n(-c2ccccc2)n1C
inactive: [1] -0.0386 | [2] -0.0835 | [3] -0.177 | [4] -0.16 | [5] 0.0206

— the supplement of paper PMC11732987, “Enantioselective OTUD7B fragment discovery through chemoproteomics screening and high-throughput optimisation” (Communications Chemistry, 2025)
